# JMJD2A Tudor – JMJD2A Tudor domain (human) inhibition; O75164; AlphaScreen JMJD2A-Tudor / H3K4me3 peptide binding; Potency, µM (highest dose often 114 µM), without a hit: at the top dose activity change, negative = inhibition, hits mostly inhibitors; 4.4% of 390,000 active; AID 504339; further: potency means the concentration at half of the fitted maximal effect; on the % scale 0 is the no-effect control and ±100 the full control effect; nearly all actives have a fitted effect of over 50% in size
# G9a block – blocks human histone lysine methyltransferase G9a. Q96KQ7. G9a H3K9 monomethylation, AlphaScreen, 2 h. Potency, µM (top dose mostly 102 µM), without a hit: at the highest dose activity, negative = inhibition, usual class: inhibitors. 8.8% of 350,000 active. AID 504332; further: potency means the concentration at half of the fitted maximal effect; on the % scale 0 is the no-effect control and ±100 the full control effect; nearly all actives have a fitted effect of over 75% in size
# Target sequence (Q96KQ7 913-1193 limits assumed): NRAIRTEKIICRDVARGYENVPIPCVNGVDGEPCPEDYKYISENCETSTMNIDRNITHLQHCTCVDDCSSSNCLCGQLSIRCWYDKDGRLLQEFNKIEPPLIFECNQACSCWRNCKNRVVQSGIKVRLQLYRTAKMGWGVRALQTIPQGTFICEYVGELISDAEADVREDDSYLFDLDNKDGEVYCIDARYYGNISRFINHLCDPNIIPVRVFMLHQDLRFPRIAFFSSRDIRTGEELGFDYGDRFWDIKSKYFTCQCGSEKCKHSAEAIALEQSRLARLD
#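 Using a bead-based AlphaScreen, monomethylated H3K9 product from 2 h room-temperature reactions (G9a 20 nM, peptide 500 nM, SAM 20 uM) was detected with 0.5 ug/mL rabbit anti-H3K9me1 antibody.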
# Six1-Eya2 inh – inhibitors of human Six1/Eya2 interaction; AlphaScreen GST-Six1/His-Eya2 binding, biochemical; active compounds read low; 0.56% of 360,000 active; Q15475+O00167; activity change, % (concentration not given with the values); AID 651725; in the data active means activity change below about -65%; inconclusive means mostly about -30% to -63%; further: on the % scale 0 is the no-effect control and ±100 the full control effect
#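 AlphaScreen luminescence read after one hour at 37 °C in darkness. Pin-transferred compounds met GST-Six1 and His-Eya2 protein (5X stock 250 nM/500 nM) plus glutathione donor and Ni-chelate acceptor beads (5X, 50 ug/mL).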
# BAZ2B inh – blocks human BAZ2B; Q9UIF8; AID 504333; AlphaScreen BAZ2B-H3K14Ac peptide displacement; Potency, µM (series often up to 114 µM), without a hit: at the top dose activity change, negative = inhibition, most hits filed as inhibitors; 4.4% of 360,000 active; further: potency means the concentration at half of the fitted maximal effect; on the % scale 0 is the no-effect control and ±100 the full control effect; nearly all actives have a fitted effect of over 60% in size
#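 AlphaScreen displacement: compounds (up to 110uM) incubated 30 min at room temperature with a preformed 50 nM BAZ2B/50 nM biotinylated H3K14Ac peptide complex in PBS pH 7.4 with Tween-20. Donor and acceptor beads at 10 ug/mL final added, 20 min light-protected before reading.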
# CtBP-E1A inh – inhibitors of CtBP/E1A interaction; AID 651724; 0.49% of 340,000 active; activity change, % (no concentration beside the values); AlphaScreen GST-E1A/His-CtBP binding, 1536-well; active compounds read low; in the data active means activity change below about -65%; inconclusive means mostly about -30% to -63%; further: on the % scale 0 is the no-effect control and ±100 the full control effect
#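 AlphaScreen with 125 nM GST-E1A and 125 nM His-CtBP (5X stocks) in Tris pH 8.0, 300 mM NaCl, BSA, Tween 20, TCEP. Compounds preincubated 2 h at 37 deg C, then glutathione donor/nickel acceptor beads added for 1 h at 37 deg C in dark.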
# HP1b chromo inh – inhibitors of HP1-beta chromodomain binding to methylated histone tails. P83916. AlphaScreen HP1-beta / biotin-H3K9me3 peptide binding. Potency, µM (doses to about 114 µM), inactives show at the highest dose activity change, negative = inhibition, hits mostly inhibitors. 0.56% of 390,000 active. AID 540317; further: potency means the concentration at half of the fitted maximal effect; nearly all actives have a fitted effect of over 70% in size
# Target sequence (P83916 whole entry, looked up): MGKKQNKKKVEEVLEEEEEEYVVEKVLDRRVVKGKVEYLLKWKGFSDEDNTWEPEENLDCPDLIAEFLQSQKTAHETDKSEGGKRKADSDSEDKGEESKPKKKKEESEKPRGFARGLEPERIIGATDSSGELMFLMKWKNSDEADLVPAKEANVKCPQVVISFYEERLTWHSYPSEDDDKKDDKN
#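 AlphaScreen: HP1-beta (50 nM) preformed 30 min with biotin-H3(1-18)K9me3 peptide (50 nM) in PBS pH 7.4, 0.01% Tween-20. Compound added for 30 min at RT, then streptavidin donor/nickel chelate acceptor beads (10 ug/mL) for 30 min.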
# The depositor's hits bear a star; ? = inconclusive; · = not tested or not shown; [ ] = remark or other dose. Shown are actives, neighbours in structure and some others; about 10% of the full set was active somewhere. Unless noted, the call rests on the fitted dose curve; in most records, active means well fitted inhibition curve with a large enough effect; inconclusive means small, poorly fitted or top-dose-only effect; inactive means no such curve, though single readings can be large or run the other way.
SMILES,JMJD2A Tudor,G9a block,Six1-Eya2 inh,BAZ2B inh,CtBP-E1A inh,HP1b chromo inh
CC1CCCN(C(=O)COC(=O)c2ccc3[nH]c4c(c3c2)CCCC4)C1 (stereo unspecified),-9%,?,-23,50µM*,-17,-5%
COc1c(Cl)cc(Cl)cc1CNCCNCCO,?,·,2,-11%,3,37%
COc1cc(/C=C/C(=O)O)cc(S(=O)(=O)Nc2ccc3cn[nH]c3c2)c1OC,-4%,-13%[2.33 µM],-1,-3%,10,37%
CCCn1c(=O)c2sccc2n2c(CCCC(=O)NCCc3ccc(Cl)cc3)nnc12,-8%,-23%[59 µM],·,-13%,·,2%
O=C(CN1C(=O)NC(c2ccccc2)(c2ccccc2)C1=O)Nc1ccc(N2CCOCC2)cc1,?,·,-19,·,-13,?
CCOC(=O)Cn1c(=O)n(CC2CCCO2)c2nc(-c3cc(OC)ccc3OC)nc(C(N)=O)c21 (stereo unspecified),-19%,8%[59 µM],·,-4%,·,24%[57 µM]
O=C(CN1CCN(Cc2ccc(Cl)cc2)CC1)N/N=C/c1cccc(F)c1,-4%,·,-1,-12%,-4,16%
COc1cccc(CN2CCC2(C)C(=O)Nc2ccc(C)cc2)c1F (stereo unspecified),·,·,-3,·,-4,·
Cc1csc(NC(=O)c2cc(-c3ccco3)nc3ccccc23)n1,?,-24%[59 µM],?,?,-25,?
COC(=O)[C@]12CCCCC=C1N(Cc1cccc3ccccc13)C(=O)[C@H](CC(=O)N1CCCC1)C2,·,·,-14,·,-2,·
CC(C)(C)c1ccc(CNc2cc(N3CCOCC3)ccc2[N+](=O)[O-])cc1,?,25µM*,?,?,-20,?
O=C(N/N=C/c1cc([N+](=O)[O-])ccc1O)C1CC1,-36%,34%[59 µM],-85*,-28%,-26,42%
CS(=O)(=O)c1sc(C#N)c2c1C(=O)CC(c1ccccc1)C2 (stereo unspecified),-21%,25µM*,-6,-38%,-25,10%
O=C(N/N=C/c1ccc2nccnc2c1)c1ccccc1O,·,16%,·,-10%,·,·
Brc1ccccc1OCCNCc1ccccc1,?,7.9µM*,-3,50µM*,-6,?
CCc1cccc(CC)c1NC(=O)CCS(=O)(=O)c1ccc(Br)cc1,-10%,-18%[59 µM],·,3%[57.1 µM],·,37%
O=c1c(N=Nc2ccc(O)cc2)c(-c2ccccc2)[nH]n1-c1ccc([N+](=O)[O-])cc1,?,7.1µM*,-19,-29%,-10,-8%
Cn1c(SCc2ccc(F)cc2)nnc1-c1ccccn1,?,-5%,-11,50µM*,2,30%
O=C1/C(=C/c2cccc(Cl)c2)SC(=S)N1CCC(=O)N1CCCCC1CCO (stereo unspecified),-11%,·,-10,28µM*,·,22%
CC(=O)N1CCC(N(CCN2CCOCC2)C(=S)Nc2ccccc2C)CC1,2%,12%[59 µM],4,3%,3,45%
COC(=O)c1ccc(NC(=O)CN2CCCC2)cc1,-17%,7%[12.7 µM],1,0%,4,67%
CCOC(=O)c1ccc(NC(=O)CCc2c(C)nc3nc[nH]n3c2=O)cc1,-10%,-6%[59 µM],·,56µM*,·,28%
CCn1cc(C(=O)N2CC(C)CC(C)C2)c(=O)c2cc(S(=O)(=O)N3CCOCC3)ccc21 (stereo unspecified),-20%,-8%[59 µM],3,-22%,4,8%
O=C(NCc1cccc(F)c1)C1CCN(c2nc3ccccc3nc2C(F)(F)F)CC1,-5%,-1%[59 µM],·,0%,·,16%
Cn1c2ccccc2c2cc(/C=N/NC(=O)c3cc(O)ccc3O)ccc21,32µM*,40µM*,-69*,45µM*,?,?
COC(CNC(=O)c1ccc2c3c(onc13)-c1ccccc1C2=O)OC,50µM*,28µM*,?,?,-30,?
NS(=O)(=O)c1ccc(N=Nc2c(O)c(C(=O)O)cc3ccccc23)cc1,?,34%[0.501 µM],-20,40µM*,·,?
Cc1cc(C)cc(NC(=O)C(Cc2ccccc2)NS(=O)(=O)c2ccc3c(c2)CCC(=O)N3)c1 (stereo unspecified),-7%,3%[59 µM],·,-17%,·,36%

# Assay outcomes from PubChem.
